Measurements taken from the supplement of paper PMC11732987, “Enantioselective OTUD7B fragment discovery through chemoproteomics screening and high-throughput optimisation” (Communications Chemistry, 2025).

Key:
Test in all cases: log2 ratio of Biotin-Ahx-Ub-VS probe labelling (fragment/DMSO); higher = less target engagement (more negative = stronger competition), active = hit call of the paper (q ≤ 0.05, log2 ratio ≤ -1)
Conditions in all cases: compound concentration: 200 uM; treatment time: 3 h
[1] = biological target: T1, USP42 (UniProt Q9H9J4)
T1 sequence (whole entry): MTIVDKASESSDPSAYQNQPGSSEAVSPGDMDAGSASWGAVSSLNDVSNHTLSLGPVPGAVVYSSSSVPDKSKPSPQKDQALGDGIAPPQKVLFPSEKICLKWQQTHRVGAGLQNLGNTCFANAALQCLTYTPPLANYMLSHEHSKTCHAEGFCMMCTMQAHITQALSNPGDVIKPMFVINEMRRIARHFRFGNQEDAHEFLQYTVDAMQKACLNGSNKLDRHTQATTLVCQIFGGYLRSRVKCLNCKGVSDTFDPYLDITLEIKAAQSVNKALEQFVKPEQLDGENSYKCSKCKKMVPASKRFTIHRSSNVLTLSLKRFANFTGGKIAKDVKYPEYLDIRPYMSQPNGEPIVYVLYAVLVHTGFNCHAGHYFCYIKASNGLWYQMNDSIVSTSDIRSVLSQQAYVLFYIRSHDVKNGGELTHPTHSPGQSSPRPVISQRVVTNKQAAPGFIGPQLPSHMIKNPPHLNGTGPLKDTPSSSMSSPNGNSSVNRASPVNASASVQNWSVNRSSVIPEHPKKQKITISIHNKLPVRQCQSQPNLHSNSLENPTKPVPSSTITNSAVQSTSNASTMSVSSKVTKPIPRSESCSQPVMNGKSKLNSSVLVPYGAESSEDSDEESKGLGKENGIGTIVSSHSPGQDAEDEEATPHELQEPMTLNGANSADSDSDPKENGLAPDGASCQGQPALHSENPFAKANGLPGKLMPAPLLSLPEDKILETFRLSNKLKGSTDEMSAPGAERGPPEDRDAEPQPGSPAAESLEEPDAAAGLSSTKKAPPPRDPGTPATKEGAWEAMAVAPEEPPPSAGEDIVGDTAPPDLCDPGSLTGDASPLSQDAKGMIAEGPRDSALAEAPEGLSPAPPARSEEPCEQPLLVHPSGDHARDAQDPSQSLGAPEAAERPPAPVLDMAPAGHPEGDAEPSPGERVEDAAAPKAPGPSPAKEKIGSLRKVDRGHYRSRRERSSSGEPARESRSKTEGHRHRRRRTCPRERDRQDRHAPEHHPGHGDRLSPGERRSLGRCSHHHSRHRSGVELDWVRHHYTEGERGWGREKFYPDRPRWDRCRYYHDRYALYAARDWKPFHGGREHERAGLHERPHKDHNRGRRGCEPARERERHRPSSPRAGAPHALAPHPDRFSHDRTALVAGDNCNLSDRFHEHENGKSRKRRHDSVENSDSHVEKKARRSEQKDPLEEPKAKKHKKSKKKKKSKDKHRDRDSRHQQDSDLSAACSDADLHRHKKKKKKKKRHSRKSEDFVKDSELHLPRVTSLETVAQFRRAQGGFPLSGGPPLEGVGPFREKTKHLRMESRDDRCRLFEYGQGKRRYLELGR
In short: (§1)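 Labelling with Biotin-Ahx-Ub-VS (0.5 µM final, 1 h) followed a 3 h triplicate treatment of HEK293T lysate (495 µg per sample, Tris/CHAPS/IGEPAL buffer with protease inhibitors) with fragment at 200 µM or vehicle. Labelled DUBs were NeutrAvidin-enriched, digested with LysC and trypsin, and run by diaPASEF LC-MS/MS. The values, average log2 fragment/vehicle ratios by unpaired t-test, come from global-median-normalised Spectronaut label-free quantities. Proteins with ≥2 unique peptides were used.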

[2] = biological target: USP46 (UniProt P62068)
In short: as §1

[3] = biological target: T2, USP47 (UniProt Q96K76)
T2 sequence (whole entry): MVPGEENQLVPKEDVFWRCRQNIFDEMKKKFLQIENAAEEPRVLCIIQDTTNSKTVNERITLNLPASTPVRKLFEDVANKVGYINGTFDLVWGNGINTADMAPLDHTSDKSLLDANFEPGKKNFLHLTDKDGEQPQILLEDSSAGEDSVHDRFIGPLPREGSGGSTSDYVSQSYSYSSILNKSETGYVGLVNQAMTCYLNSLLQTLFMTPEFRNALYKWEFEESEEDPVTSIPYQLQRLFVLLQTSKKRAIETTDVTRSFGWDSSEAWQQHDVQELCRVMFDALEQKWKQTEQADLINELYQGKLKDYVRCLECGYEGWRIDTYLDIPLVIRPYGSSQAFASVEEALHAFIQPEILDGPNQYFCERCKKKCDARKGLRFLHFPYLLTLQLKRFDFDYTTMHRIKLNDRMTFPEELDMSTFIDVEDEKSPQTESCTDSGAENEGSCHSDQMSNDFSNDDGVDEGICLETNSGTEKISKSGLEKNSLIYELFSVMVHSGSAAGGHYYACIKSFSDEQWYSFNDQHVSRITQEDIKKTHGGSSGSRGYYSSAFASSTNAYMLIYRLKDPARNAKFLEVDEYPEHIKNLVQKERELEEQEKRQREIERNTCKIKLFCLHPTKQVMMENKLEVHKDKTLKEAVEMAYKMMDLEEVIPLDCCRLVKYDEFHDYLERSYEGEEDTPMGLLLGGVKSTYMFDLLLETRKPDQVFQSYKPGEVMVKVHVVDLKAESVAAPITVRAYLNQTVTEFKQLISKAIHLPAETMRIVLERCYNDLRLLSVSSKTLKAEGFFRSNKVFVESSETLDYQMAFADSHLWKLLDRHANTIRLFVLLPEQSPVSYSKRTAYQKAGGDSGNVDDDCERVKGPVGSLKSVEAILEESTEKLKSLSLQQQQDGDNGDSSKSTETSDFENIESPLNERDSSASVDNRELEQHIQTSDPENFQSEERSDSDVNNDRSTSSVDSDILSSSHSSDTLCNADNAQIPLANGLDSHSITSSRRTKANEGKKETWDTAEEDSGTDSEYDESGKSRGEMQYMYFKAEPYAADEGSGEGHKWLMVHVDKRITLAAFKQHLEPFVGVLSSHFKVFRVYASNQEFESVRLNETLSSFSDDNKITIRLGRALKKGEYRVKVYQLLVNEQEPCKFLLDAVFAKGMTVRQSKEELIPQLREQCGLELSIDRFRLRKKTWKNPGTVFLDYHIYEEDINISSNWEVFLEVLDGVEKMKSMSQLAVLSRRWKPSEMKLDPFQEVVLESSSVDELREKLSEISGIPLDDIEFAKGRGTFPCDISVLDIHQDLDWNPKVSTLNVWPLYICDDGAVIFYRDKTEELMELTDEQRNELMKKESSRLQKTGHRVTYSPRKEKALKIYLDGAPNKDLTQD
In short: as §1

[4] = biological target: T3, USP48 (UniProt Q86UV5)
T3 sequence (whole entry): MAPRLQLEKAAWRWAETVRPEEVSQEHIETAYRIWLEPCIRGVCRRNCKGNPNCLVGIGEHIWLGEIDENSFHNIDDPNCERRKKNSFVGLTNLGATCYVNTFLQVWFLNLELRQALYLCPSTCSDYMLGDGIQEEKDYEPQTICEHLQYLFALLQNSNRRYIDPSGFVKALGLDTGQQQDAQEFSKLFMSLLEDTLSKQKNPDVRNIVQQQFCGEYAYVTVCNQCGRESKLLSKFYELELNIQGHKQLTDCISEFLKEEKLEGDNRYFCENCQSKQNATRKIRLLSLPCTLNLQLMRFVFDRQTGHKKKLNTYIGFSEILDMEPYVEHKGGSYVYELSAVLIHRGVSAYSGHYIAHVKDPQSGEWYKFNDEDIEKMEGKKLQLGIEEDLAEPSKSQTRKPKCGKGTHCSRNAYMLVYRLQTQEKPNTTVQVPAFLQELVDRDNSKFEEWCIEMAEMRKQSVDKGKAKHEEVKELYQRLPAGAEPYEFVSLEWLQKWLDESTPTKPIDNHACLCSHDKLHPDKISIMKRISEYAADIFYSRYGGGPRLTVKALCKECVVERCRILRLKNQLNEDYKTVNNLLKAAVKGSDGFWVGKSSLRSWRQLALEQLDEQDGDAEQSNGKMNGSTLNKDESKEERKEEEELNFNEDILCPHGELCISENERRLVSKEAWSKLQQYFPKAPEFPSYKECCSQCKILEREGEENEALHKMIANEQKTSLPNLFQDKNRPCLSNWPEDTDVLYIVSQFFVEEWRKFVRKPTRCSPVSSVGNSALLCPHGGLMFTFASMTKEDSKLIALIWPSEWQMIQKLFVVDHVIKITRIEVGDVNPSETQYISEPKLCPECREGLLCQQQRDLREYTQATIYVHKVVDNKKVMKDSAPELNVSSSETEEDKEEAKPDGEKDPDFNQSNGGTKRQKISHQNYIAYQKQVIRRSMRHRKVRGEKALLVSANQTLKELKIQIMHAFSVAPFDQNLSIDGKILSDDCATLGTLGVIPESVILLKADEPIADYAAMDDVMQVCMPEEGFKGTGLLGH
In short: as §1

[5] = biological target: T4, USP5 (UniProt P45974)
T4 sequence (whole entry): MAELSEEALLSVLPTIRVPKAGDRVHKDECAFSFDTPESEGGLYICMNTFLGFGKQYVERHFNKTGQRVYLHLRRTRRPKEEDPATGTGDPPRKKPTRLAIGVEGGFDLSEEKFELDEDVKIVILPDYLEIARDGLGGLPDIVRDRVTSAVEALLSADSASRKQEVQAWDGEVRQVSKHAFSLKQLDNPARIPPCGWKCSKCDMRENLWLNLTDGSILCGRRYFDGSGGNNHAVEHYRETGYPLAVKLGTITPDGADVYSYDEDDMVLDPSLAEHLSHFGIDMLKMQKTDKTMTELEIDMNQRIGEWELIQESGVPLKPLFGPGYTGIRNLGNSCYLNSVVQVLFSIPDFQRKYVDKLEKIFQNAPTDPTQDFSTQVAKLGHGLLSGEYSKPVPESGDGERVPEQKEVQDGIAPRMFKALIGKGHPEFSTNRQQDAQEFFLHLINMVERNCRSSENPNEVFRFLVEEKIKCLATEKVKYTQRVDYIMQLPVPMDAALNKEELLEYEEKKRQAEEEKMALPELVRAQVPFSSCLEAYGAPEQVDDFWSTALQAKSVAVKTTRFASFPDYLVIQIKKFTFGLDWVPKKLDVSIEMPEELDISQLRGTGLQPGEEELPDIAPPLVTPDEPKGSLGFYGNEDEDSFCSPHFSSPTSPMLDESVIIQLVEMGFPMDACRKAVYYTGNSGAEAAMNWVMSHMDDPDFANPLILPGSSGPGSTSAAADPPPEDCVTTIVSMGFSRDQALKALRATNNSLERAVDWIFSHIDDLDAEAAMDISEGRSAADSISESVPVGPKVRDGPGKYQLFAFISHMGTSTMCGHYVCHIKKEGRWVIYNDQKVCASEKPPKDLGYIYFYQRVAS
In short: as §1

[6] = biological target: USP54 (UniProt Q70EL1)
In short: as §1

[7] = biological target: USP7 (UniProt Q93009)
In short: as §1

[8] = biological target: T5, USP8 (UniProt P40818)
T5 sequence (whole entry): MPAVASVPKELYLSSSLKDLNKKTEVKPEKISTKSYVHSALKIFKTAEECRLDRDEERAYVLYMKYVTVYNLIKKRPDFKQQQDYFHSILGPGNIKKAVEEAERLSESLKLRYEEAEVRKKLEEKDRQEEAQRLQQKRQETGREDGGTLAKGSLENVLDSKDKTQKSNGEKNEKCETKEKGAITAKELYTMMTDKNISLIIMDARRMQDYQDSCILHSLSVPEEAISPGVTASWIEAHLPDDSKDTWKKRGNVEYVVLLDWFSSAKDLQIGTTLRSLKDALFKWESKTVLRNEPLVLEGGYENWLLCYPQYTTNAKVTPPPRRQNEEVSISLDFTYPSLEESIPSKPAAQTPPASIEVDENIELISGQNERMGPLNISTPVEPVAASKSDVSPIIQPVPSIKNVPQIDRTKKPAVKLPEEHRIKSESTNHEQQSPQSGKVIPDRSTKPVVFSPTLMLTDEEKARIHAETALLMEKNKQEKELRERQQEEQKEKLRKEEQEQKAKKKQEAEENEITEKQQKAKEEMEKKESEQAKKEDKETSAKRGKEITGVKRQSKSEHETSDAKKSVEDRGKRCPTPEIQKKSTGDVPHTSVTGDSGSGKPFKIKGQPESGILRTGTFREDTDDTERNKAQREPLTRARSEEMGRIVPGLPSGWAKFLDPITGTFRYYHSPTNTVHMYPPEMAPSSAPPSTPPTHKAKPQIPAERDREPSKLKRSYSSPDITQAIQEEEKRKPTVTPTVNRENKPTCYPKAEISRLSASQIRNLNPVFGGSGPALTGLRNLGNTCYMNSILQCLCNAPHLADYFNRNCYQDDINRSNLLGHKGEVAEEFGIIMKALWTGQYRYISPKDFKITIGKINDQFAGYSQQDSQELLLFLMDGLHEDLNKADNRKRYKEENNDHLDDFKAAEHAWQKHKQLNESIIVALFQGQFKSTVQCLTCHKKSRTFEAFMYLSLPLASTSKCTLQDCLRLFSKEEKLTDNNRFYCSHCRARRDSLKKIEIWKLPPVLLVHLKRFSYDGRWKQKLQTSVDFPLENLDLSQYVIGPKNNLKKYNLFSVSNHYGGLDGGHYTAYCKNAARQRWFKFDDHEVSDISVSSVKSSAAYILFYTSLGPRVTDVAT
In short: as §1

[9] = biological target: USP9X (UniProt Q93008)
In short: as §1

[10] = biological target: UniProt O00487
In short: as §1

Measured: log2 ratio of Biotin-Ahx-Ub-VS probe labelling

USP54, sequence (Q70EL1 whole entry): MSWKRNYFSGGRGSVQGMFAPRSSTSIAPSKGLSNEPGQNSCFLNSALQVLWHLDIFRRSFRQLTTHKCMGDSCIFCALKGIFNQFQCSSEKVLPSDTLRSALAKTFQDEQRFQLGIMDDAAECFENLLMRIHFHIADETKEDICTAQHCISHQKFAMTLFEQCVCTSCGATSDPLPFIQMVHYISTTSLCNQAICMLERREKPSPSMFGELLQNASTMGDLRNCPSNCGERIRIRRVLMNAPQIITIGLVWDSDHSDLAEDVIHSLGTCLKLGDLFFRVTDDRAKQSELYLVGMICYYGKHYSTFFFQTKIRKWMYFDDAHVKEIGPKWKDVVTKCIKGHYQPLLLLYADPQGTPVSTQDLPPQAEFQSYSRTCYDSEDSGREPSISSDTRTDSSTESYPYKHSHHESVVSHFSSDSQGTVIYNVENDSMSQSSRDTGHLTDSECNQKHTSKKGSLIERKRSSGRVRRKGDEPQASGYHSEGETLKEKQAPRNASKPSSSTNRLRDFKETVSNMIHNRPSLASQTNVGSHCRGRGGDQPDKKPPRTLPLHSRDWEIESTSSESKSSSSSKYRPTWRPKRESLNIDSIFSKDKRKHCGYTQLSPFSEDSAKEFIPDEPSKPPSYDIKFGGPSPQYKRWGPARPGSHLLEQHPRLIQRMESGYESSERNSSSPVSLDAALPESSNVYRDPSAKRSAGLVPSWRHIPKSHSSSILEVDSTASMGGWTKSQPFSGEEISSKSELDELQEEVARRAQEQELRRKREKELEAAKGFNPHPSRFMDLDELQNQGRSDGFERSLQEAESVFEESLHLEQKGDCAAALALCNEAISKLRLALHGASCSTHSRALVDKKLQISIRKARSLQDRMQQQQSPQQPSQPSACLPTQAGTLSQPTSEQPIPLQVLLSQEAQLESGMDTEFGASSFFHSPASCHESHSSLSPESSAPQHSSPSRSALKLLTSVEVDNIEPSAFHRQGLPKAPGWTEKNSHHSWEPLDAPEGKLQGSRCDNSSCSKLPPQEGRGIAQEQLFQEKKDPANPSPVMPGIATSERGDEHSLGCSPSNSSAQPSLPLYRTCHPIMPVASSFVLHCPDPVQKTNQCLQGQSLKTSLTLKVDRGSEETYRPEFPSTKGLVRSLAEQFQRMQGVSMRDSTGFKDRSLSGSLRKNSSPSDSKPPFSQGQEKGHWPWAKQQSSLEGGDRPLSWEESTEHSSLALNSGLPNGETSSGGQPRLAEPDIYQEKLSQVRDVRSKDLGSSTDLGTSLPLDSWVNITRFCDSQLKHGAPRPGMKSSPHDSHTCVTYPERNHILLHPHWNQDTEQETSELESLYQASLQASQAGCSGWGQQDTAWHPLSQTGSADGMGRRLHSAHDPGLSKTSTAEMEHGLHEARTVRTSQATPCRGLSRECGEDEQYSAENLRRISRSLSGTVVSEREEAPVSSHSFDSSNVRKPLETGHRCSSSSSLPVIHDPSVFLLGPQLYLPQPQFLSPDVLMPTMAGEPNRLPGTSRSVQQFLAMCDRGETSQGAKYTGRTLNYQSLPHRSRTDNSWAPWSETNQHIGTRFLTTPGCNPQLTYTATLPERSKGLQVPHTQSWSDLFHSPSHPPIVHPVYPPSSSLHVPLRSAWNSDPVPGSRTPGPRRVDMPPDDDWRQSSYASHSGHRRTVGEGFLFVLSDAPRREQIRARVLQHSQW
USP9X, sequence (Q93008 whole entry): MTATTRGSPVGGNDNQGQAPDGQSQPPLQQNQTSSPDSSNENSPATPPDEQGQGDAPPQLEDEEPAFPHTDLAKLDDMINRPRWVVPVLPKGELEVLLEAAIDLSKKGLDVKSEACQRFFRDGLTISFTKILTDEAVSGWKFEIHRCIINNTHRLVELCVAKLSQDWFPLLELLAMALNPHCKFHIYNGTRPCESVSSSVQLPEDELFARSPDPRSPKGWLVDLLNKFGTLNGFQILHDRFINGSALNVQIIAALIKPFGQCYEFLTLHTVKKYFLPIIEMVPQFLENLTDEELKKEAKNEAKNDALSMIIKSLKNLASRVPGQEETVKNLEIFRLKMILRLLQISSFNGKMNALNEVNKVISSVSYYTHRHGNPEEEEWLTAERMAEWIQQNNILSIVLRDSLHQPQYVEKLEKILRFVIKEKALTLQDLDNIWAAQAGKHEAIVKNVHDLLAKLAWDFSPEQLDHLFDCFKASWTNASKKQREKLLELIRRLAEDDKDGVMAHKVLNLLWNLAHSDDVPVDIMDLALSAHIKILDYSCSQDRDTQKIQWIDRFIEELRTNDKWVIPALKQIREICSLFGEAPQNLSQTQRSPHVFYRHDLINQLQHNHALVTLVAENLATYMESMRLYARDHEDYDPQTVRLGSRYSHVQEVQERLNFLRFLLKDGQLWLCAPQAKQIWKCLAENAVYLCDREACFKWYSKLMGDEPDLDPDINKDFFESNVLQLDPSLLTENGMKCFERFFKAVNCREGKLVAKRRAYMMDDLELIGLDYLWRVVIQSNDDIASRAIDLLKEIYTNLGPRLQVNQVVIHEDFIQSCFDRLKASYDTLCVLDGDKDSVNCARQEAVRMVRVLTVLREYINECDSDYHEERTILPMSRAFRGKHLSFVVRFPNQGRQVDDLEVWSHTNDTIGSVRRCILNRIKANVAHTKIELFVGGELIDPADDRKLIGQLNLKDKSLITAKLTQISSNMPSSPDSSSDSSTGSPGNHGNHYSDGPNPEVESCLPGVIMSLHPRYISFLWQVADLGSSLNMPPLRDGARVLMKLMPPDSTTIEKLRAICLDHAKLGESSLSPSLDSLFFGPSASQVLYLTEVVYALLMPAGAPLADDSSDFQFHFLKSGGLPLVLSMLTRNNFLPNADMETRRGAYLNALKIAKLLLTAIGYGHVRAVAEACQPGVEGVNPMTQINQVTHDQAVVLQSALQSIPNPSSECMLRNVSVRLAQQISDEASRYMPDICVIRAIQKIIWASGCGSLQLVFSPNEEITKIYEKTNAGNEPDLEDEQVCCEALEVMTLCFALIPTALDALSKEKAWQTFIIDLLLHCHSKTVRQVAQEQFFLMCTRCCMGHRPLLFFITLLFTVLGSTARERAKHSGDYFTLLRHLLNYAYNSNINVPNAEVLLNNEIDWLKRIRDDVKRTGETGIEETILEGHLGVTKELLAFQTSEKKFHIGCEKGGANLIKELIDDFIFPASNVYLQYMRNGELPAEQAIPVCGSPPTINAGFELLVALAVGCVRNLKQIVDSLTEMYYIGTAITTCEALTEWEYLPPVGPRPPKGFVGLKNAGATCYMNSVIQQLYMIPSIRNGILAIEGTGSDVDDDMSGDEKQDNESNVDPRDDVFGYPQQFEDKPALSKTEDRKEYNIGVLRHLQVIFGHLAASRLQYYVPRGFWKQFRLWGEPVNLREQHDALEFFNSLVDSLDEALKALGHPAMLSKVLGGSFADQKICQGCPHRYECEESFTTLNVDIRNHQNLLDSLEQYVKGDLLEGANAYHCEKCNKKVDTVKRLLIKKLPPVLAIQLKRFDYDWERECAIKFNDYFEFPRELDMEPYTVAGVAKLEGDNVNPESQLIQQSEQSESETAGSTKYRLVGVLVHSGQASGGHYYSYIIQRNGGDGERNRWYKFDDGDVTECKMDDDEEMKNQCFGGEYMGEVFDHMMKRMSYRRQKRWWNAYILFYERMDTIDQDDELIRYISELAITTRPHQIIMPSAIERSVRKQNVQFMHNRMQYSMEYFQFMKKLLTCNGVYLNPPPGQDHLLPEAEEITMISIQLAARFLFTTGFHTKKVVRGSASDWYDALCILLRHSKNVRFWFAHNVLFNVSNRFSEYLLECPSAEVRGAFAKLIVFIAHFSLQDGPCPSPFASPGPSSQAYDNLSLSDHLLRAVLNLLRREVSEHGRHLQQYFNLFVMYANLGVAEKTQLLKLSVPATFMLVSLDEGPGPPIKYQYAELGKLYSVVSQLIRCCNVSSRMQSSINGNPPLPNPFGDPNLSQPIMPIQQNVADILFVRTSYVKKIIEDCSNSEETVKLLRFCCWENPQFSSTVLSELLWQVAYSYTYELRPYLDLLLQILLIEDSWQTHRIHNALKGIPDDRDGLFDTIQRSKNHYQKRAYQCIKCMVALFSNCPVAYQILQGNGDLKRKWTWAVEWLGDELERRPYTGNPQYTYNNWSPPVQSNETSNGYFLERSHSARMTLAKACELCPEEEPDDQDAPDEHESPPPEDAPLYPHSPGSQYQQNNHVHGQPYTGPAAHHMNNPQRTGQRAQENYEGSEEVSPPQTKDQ
USP46, sequence (P62068 whole entry): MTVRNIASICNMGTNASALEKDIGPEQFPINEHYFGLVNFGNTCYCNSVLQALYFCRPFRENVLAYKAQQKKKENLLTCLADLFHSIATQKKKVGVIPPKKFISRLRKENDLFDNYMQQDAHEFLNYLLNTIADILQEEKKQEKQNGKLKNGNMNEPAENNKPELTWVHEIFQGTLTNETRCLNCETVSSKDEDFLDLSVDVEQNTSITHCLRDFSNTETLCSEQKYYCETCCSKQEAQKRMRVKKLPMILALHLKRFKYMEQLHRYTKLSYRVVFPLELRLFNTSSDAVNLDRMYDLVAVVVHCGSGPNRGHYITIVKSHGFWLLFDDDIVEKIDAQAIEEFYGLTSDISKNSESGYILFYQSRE
UniProt O00487, sequence (O00487 whole entry): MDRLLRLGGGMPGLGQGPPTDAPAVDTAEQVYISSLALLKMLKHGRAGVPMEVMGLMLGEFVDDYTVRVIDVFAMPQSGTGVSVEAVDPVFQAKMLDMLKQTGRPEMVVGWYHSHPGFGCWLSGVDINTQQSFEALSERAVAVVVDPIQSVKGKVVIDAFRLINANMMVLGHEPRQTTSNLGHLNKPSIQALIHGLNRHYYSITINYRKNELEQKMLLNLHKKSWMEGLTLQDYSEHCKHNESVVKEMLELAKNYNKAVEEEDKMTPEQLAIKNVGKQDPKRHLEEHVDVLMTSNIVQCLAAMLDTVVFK

Cc1ccc(N(CCC#N)C(=O)CCl)cc1C
active: [4] -1.01 | [7] -1.27
inactive: [1] -0.126 | [2] -0.12 | [3] -0.28 | [5] 0.408 | [6] -0.137 | [8] -0.394 | [9] -0.324 | [10] -0.246
